“And” between values parts separate entries of the source, which are not always exact repeats. Equal values may be shown once. Inconclusive results are not listed. The source made the active and inactive calls. Unless noted, calls come from the whole dose curve.

In experiment [1] the target is Glucocorticoid receptor (Homo sapiens) (UniProt P04150). In words: qHTS assay for small molecule agonists of glucocorticoid receptor signaling (AID 588532; active = well fitted curve in the direction sought with a large enough effect in the signal ratio, with a control signal flat; the % refers to the signal ratio;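 note: 100% = dexamethasone at 0.1 µM and 0% = DMSO only wells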). Conditions: HeLa MMTV-bla, beta-lactamase ratio, agonist, 18 h; stronger effect = higher value; percent of dexamethasone control, DMSO zero. The gist of the method: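 Titration series, up to 92 uM, applied to GRE-bla HeLa cells for 18 h at 37 C. Detection by CCF4 FRET substrate after 2 h at RT.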
Chain of Glucocorticoid receptor (Homo sapiens) (P04150 whole entry, looked up): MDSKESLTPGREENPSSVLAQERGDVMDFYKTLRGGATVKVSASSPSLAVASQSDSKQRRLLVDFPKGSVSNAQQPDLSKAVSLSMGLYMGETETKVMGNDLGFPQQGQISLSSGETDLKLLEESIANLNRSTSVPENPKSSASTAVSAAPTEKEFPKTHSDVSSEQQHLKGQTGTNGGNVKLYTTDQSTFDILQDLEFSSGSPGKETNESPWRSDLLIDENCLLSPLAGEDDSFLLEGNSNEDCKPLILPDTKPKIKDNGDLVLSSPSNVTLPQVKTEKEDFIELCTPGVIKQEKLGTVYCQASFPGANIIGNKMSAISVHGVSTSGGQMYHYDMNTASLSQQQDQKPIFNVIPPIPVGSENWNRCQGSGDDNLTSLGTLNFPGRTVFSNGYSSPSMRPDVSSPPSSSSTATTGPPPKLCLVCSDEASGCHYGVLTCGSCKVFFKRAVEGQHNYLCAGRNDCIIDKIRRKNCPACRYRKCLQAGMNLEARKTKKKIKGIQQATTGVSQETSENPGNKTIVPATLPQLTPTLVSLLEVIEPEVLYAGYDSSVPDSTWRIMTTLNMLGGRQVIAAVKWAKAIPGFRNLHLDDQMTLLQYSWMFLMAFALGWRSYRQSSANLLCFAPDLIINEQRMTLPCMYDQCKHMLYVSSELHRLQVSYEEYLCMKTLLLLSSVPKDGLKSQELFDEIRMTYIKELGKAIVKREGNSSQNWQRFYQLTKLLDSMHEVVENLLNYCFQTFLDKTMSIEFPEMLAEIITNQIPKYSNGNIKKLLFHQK
In general terms: qHTS replaces the single test concentration by a dilution series.

Experiment [2] concerns the target Peroxisome proliferator-activated receptor delta (Homo sapiens) (UniProt Q03181). Briefly: qHTS assay for small molecule agonists of peroxisome proliferator-activated receptor delta signaling (AID 588534).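 Note: 0% = DMSO basal wells and 100% = positive control agonist at 10 µM.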 The conditions noted are these: HEK293T PPARdelta-UAS-bla, beta-lactamase ratio, 18 h; series mostly up to 76.7 µM. The gist of the method: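 Agonist-mode qHTS; reporter cells, 5 hrs 37 C pre-incubation; compound titration, 18 hrs 37 C; CCF4 dye, 2 hrs RT; fluorescence read. EC50/efficacy via Hill fit.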

In experiment [3] the target is Vitamin D3 receptor (Homo sapiens) (UniProt P11473). Briefly: qHTS assay for small molecule agonists of vitamin D receptor signaling (AID 588543).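 Note: 0% = DMSO basal and 100% = reference agonist control.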 Conditions: HEK293T VDR-UAS-bla, beta-lactamase ratio, 16 h; series mostly up to 76.8 µM. The gist of the method:
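Reporter cells (HEK293T, VDR-UAS-bla) were seeded in medium with 2% charcoal-stripped serum and incubated 5 h, then compounds in concentration series were added for 16 h at 37 °C. Stimulation was scaled between DMSO basal and 50 nM 1α,25-dihydroxyvitamin D3.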

A short description of experiment [4]: qHTS assay for small molecule agonists of retinoid X receptor alpha signaling (AID 588544). The conditions noted are these: HEK293T RXRa-UAS-bla, beta-lactamase reporter, 18 h; 530 nm emission.
Experiment [5] concerns the target Thyroid hormone receptor beta (Homo sapiens) (UniProt P10828). In words: qHTS assay for small molecule agonists of thyroid hormone receptor beta signaling (AID 588545).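 Note: 0% = DMSO only and 100% = 10 nM T3.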 Conditions: TR-UAS-bla GripTite HEK 293, beta-lactamase ratio, agonist mode, 18 h, percent of T3 response, DMSO as zero; series mostly up to 76.7 µM. The method, boiled down:
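Beta-lactamase reporter activity under TR response element control is measured in HEK 293 cells after 18 hrs compound exposure. Signal is ratiometric CCF4 fluorescence, 460/530 nm.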

The target in experiment [6] is Luciferin 4-monooxygenase (Photinus pyralis) (UniProt P08659). Briefly: Biochemical firefly luciferase enzyme assay for NPC (AID 624030; active = well fitted inhibition curve with a large enough effect;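 note: purified P. pyralis luciferase at 10 nM with luciferin and ATP substrate; 0% = DMSO and -100% = full luciferase inhibition by PTC124 control; nearly all actives have a fitted effect of over 70% in size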). The conditions noted are these: purified P. pyralis luciferase, luminescence, 5 min; series mostly up to 58.6 µM. The method, boiled down:
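Counter-screen for direct inhibition of the luciferase enzyme by approved-drug library compounds, run at 10 nM enzyme in 50 mM Tris acetate (final). Luminescence was read within 5 min of enzyme-buffer addition and normalized to PTC124 versus DMSO (0%).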

The nature of experiment [7]: qHTS assay for small molecule agonists of the antioxidant response element (ARE) signaling pathway (AID 651741; active = well fitted activation curve with a large enough effect in the signal ratio; the % refers to the signal ratio; note: % of control where 0% means no effect). The conditions noted are these: HepG2 ARE-bla reporter, beta-lactamase FRET ratio, 16 h; series mostly up to 96 µM. The gist of the method: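 Reporter: beta-lactamase under ARE, stably in HepG2. Exposure: 16 h, 37 C, compounds delivered in DMSO by pin tool after 5 h cell preincubation. Readout: FRET substrate fluorescence after 2 h at RT.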

Experiment [8] in a line: Primary qHTS for inhibitors of SARS-S pseudo-typed particle cell entry (AID 1479145). Note: % is set by controls: 0 for no effect and ±100 for the full control effect; nearly all actives have a fitted effect of over 45% in size. Conditions: SARS-S pseudotyped particle cell entry, luciferase reporter; series mostly up to 57.1 µM.
Experiment [9] can be described thus: Primary qHTS for Huh7 cytotoxicity: counterscreen for inhibitors of MERS-S pseudotyped particle cell entry (AID 1479147). The conditions noted are these: cell viability read-out; series mostly up to 57.1 µM.
Experiment [10] can be described thus: Primary qHTS for inhibitors of MERS-S pseudo-typed particle cell entry (AID 1479149). For activity change, negative = inhibition: % is set by controls: 0 for no effect and ±100 for the full control effect. Note: nearly all actives have a fitted effect of over 60% in size. Conditions: MERS-S pseudotyped particle entry, luciferase; series mostly up to 57.1 µM.
Experiment [11] in a line: Primary qHTS for Vero E6 cytotoxicity: counterscreen for inhibitors of SARS-S pseudo-typed particle cell entry (AID 1479150). The conditions noted are these: cell viability; series mostly up to 57.1 µM.
Experiment [12] in a line: Cytotoxicity counterscreen for inhibitors of SARS-CoV-2 cell entry (AID 1645845). Note: nearly all actives have a fitted effect of over 50% in size. The conditions noted are these: cell viability (SARS-CoV-2 entry assay cells); series mostly up to 57.1 µM. The gist of the method: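 After a 15 min room-temperature ATPLite 1step step, luminescence reflected ATP remaining in HEK293-ACE2 cells exposed to compound for 1 h plus 48 h at 37 C, with percent activity set by cell and no-cell controls.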
A general note: The purpose of a counterscreen is to sort out artefacts and off-target activity.

A short description of experiment [13]: Primary qHTS to identify inhibitors of SARS-CoV-2 cell entry (AID 1645846). Note: nearly all actives have a fitted effect of over 45% in size. The conditions noted are these: SARS-CoV-2 pseudovirus cell entry assay, luminescence; activity change, negative = inhibition: at 57.1 µM (top of the series) unless noted. The method, boiled down:
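Inhibition of spike-mediated entry was scored in human ACE2-transfected Expi293F cells. Particles were MLV-pseudotyped with Wuhan-Hu-1 S carrying a 19-aa C-terminal deletion; signal was luciferase after two days, scaled between spike PP and fusion-protein-free PP.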

Experiment [14] addresses Glutathione peroxidase 1 (Homo sapiens) (UniProt P07203). In words: Primary qHTS Assay for Inhibitors of Recombinant Selenoprotein Glutathione Peroxidase 1 (GPX1) (AID 1845191; active = well fitted inhibition curve with a large enough effect; note: % is set by controls: 0 for no effect and ±100 for the full control effect; nearly all actives have a fitted effect of over 65% in size). The conditions noted are these: recombinant GPX1, GR-coupled NADPH fluorescence, 15 min; series mostly up to 48.8 µM. The method, boiled down:
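GPX1 10 nM, GR 100 nM, GSH 1 mM, NADPH 0.5 mM, CHP 0.5 mM (final). 30-min cpd preincubation, RT. Ex340/Em450 read t=0, t=15 min.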

The target of experiment [15] is Phospholipid hydroperoxide glutathione peroxidase GPX4 (Homo sapiens) (UniProt P36969). In words: Primary qHTS Assay for Inhibitors of Recombinant Selenoprotein Glutathione Peroxidase 4 (GPX4) (AID 1845192; active = well fitted inhibition curve with a large enough effect; note: % is set by controls: 0 for no effect and ±100 for the full control effect; nearly all actives have a fitted effect of over 65% in size). The conditions noted are these: recombinant GPX4, GR-coupled NADPH fluorescence, 15 min; series mostly up to 50 µM. The gist of the method:
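qHTS, GR-coupled: GPX4 200 nM + cpd 30 min RT → GSH 1 mM, NADPH 0.5 mM, GR 100 nM → CHP 0.5 mM start; fluor 340/450 at t0 and t15 min; no-enzyme wells as control.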

Chain of Peroxisome proliferator-activated receptor delta (Homo sapiens) (Q03181 whole entry, looked up): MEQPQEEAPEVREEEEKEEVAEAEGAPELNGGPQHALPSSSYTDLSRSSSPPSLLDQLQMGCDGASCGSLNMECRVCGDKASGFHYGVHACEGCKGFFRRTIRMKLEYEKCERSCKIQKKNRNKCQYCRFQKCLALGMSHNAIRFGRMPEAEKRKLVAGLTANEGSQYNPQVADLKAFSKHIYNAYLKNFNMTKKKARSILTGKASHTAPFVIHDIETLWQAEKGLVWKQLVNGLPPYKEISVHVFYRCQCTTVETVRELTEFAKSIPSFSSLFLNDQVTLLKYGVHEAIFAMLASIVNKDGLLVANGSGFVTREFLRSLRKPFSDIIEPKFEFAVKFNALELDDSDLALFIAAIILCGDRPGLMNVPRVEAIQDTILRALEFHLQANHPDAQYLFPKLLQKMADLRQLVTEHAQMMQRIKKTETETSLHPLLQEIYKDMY
Chain of Glutathione peroxidase 1 (Homo sapiens) (P07203 whole entry, looked up): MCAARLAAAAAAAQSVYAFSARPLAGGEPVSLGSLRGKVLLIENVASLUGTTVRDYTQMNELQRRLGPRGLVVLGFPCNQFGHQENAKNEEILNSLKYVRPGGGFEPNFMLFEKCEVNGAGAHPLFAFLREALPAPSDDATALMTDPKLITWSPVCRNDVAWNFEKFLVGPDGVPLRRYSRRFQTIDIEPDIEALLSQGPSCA
Chain of Vitamin D3 receptor (Homo sapiens) (P11473 whole entry, looked up): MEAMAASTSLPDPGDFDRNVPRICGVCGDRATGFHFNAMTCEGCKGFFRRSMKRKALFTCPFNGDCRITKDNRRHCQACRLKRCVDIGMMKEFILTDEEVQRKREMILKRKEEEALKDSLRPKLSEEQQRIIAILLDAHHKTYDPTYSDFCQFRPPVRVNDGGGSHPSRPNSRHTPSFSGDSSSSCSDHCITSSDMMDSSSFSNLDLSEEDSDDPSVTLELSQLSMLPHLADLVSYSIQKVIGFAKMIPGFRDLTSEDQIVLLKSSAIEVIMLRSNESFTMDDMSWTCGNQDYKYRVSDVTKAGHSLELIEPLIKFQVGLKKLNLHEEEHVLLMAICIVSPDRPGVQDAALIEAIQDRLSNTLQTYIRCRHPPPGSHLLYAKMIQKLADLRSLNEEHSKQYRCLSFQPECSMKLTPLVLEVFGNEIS
Chain of Phospholipid hydroperoxide glutathione peroxidase GPX4 (Homo sapiens) (P36969 whole entry, looked up): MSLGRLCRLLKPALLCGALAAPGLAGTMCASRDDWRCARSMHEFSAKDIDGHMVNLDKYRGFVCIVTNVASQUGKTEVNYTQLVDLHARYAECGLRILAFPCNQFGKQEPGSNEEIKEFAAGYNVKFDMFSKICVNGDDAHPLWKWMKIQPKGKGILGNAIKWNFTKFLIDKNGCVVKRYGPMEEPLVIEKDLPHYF
Chain of Thyroid hormone receptor beta (Homo sapiens) (P10828 whole entry, looked up): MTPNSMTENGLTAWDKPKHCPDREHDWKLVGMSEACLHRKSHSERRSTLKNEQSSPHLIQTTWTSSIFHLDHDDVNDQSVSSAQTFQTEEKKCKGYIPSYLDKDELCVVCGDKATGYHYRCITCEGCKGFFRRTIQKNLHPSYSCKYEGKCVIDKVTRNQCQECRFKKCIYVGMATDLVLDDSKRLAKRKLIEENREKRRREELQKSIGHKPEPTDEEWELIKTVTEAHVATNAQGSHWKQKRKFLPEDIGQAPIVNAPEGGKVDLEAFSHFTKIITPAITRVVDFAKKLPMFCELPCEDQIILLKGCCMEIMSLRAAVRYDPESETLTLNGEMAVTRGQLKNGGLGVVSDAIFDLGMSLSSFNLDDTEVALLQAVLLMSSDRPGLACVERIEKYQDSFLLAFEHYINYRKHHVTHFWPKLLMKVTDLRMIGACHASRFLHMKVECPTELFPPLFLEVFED
Chain of Luciferin 4-monooxygenase (Photinus pyralis) (P08659 whole entry, looked up): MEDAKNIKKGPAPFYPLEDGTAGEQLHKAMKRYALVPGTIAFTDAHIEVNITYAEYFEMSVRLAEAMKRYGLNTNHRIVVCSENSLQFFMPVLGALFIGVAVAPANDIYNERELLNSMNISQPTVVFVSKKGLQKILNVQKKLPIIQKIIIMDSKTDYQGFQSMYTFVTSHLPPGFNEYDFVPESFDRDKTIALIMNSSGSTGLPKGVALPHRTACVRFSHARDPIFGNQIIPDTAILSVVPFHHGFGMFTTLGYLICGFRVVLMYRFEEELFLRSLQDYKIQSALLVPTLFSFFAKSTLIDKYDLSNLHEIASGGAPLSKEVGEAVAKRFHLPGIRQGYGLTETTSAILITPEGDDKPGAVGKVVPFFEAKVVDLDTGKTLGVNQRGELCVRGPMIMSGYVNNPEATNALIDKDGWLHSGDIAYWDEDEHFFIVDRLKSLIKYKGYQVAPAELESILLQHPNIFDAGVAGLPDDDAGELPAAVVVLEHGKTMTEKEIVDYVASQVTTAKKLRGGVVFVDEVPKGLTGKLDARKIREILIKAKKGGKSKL

Regarding `CC1(C)C(C=C(Cl)Cl)C1C(=O)OCc1cccc(Oc2ccccc2)c1` (centres undefined), in [1], the activation was 2.68% (inactive) and -0.215% (inactive) and 2.06% (inactive). In addition, the result in experiment [2], in [3] and in experiment [5] was inactive. Also, the max response in experiment [4] is -7.32% and -8.4%. Further, the Potency entry in [6], in [7], in experiment [8], in experiment [9], in experiment [10] and in [11] was “inactive” in each case. Moreover, the Potency entry in experiment [12] is “inactive”.

Take `CNC(C)CC1CCCC1` (centres undefined): the Potency entry in experiment [8], in experiment [9], in experiment [10], in experiment [11], in experiment [12] and in [13] was “inactive” in each case. For the same compound, the Potency result in experiment [14] and in experiment [15] was “inactive” throughout.

For the compound `CN(C)Cc1ccccc1`, the outcome in experiment [2] was inactive. In addition, the Potency entry in experiment [8], in [9], in experiment [10], in [11] and in experiment [12] was “inactive” in each case.

Turning to `CC1(C)S[C@@H]2[C@H](NC(=O)COc3ccccc3)C(=O)N2[C@H]1C(=O)O`, the outcome in [2] was inactive. For the same compound, the Potency result in [8], in experiment [9], in experiment [10], in experiment [11] and in [12] was “inactive” throughout.

For `Fc1cccc(Br)c1NC1=NCCN1`, the Potency result in experiment [8], in [9], in experiment [10], in experiment [11], in [12] and in [14] was “inactive” in each case.

Take `C[Si](C)(C)O[Si](C)(C)O[Si](C)(C)C`: in [2], the outcome was inactive. In addition, the Potency result in experiment [8], in experiment [9], in [10], in experiment [11] and in experiment [12] was “inactive” in each case. The activity change, negative = inhibition in experiment [13] was -16.4% [at 114 µM].

Regarding `C[N+]1([O-])[C@H]2CC(OC(=O)C(CO)c3ccccc3)C[C@H]1[C@H]1O[C@H]12` (some centres undefined), the Potency entry in experiment [8], in [9], in [10], in experiment [11], in experiment [12] and in experiment [14] was “inactive” in each case. Further, in experiment [15], the Potency entry was “inactive”.

For `c1ccc2scnc2c1`, the result in [2] was inactive. For the same compound, the Potency entry in [8], in experiment [9], in experiment [10], in [11] and in [12] was “inactive” throughout. For the same compound, the activity change, negative = inhibition in experiment [13] was -27.1%.

Values taken from PubChem BioAssay (NCATS).
